# Assay outcomes deposited in PubChem BioAssay by National Center for Advancing Translational Sciences (NCATS).
# In the library only some 17% were active in any assay of this set; here they are far more common.
# TGFb SMAD3 inh = blocks TGF-b signaling; HepG2 CAGA-GFP TGF-b/SMAD3 reporter, GFP fluorescence, 18 h; TGF-beta stimulated, 500 pg/mL final; 1.2% of 410,000 active; AID 588855; Potency, µM (series often up to 46.1 µM), inactives show top-dose activity, negative = inhibition, usual class: inhibitors; further: on the % scale 0 is the no-effect control and ±100 the full control effect; nearly all actives have a fitted effect of over 65% in size
#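 GFP signal (ex488/em500-530) from TGF-beta-stimulated HEPG2 CAGA-GFP cells, 500 pg/mL final, 18 h at 37 degrees C in DMEM plus 1% FBS, normalized to unstimulated and DMSO-stimulated controls.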
# DT40 TDP1 CPT = growth inhibition of DT40 Tdp1-/-;hTDP1 cells with camptothecin (screen for TDP1 inhibitors). chicken DT40 Tdp1-/-;hTDP1 cells + 20 nM CPT, ATP luminescence, 48 h. Potency, µM (highest dose often 46.2 µM), for the others: at the highest dose activity change, negative = growth inhibition, usual class: inhibitors. 12% of 420,000 active; further: on the % scale 0 is the no-effect control and ±100 the full control effect; nearly all actives have a fitted effect of over 55% in size
#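 Chicken DT40 Tdp1-/- cells stably complemented with human TDP1 were seeded at 400 cells/well in medium containing 20 nM camptothecin, exposed to pin-transferred compounds, and grown at 37 °C for at least 48 hr. Viability was read as ATP luminescence.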
# HepG2 tox = kills HepG2 cells in TGF-b inhibitor counter-screen; HepG2 CAGA-GFP viability, ATP luminescence, 18 h; Potency, µM (top dose mostly 46.1 µM), for the others: at the highest dose activity change, negative = cytotoxicity, actives largely listed as cytotoxic; 0.76% of 410,000 active; AID 588856
#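 CellTiter-Glo luminescence gave cytotoxicity after 18 hours at 37 degrees C. The cells were HepG2 CAGA-GFP in 1% FBS DMEM, stimulated with 500 pg/mL TGF-beta after compound addition. %Activity was normalised to no-cell wells (complete cell-killing) and DMSO (no toxicity), and curves were fitted and classified.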
# DT40 TDP1 no CPT = qHTS for Inhibitors of human tyrosyl-DNA phosphodiesterase 1 (TDP1): qHTS in cells in absence of CPT; Potency, µM (highest dose often 46.2 µM), inactives show top-dose activity change, negative = growth inhibition, usual class: inhibitors; 15% of 420,000 active; AID 686978, 2013; DT40 Tdp1-/- hTDP1 cells, no CPT, ATP luminescence, 48 h; further: on the % scale 0 is the no-effect control and ±100 the full control effect; nearly all actives have a fitted effect of over 55% in size
#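 Chicken DT40 Tdp1-/- cells complemented with human TDP1, screened without camptothecin (DMSO vehicle only), 400 cells/well. Compounds pin-transferred, cells incubated at 37 °C for at least 48 hr. Growth read as ATP-dependent luminescence (CellTiter-Glo, 30 min at RT).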
# HT1080NT lethal = kills 2HG-producing HT-1080-NT fibrosarcoma cells; HT-1080-NT fibrosarcoma viability, CellTiter-Glo ATP luminescence, 48 h; Potency, µM (doses to about 46.1 µM), inactives show at the top dose activity, negative = less viability, usual class: cytotoxic; 1.6% of 360,000 active;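 further: NT is the 2HG producing partner of a matched IDH1 knockdown line; 0% = DMSO-treated cells and -100% = media-only wells without cells; nearly all actives have a fitted effect of over 55% in size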
#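 A 48-hour cytotoxicity screen used HT-1080-NT cells plated 2 hours before compound delivery. ATP-based CellTiter-Glo luminescence measured viability, normalized to DMSO and no-cell controls.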
# HT1080 IDH1KD tx = toxicity to HT-1080 IDH1 knockdown cells (counter line); AID 686971; Potency, µM (titrated, usually from 46.1 µM), for the others: top-dose activity, negative = toxicity, usual class: cytotoxic; 2% of 360,000 active; HT-1080 IDH1 knockdown viability, ATP luminescence, 48 h;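 further: 0% = DMSO wells and -100% = cell-free medium wells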
#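 CellTiter-Glo luminescence after 48 h compound exposure at 37 degrees C of IDH1-knockdown HT-1080 cells in 5% FBS RPMI. %Activity scaled between DMSO wells and cell-free media wells, with curves fitted and assigned curve classes.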
# * marks the source's active call; other numbers are inactive results; ? = inconclusive; . = no result shown; ! = repeats disagree; [ ] = dose if it differs, or a comment. The call rests on the fitted dose curve; in most records, active means well fitted curve in the direction sought with a large enough effect; inconclusive means small, poorly fitted or top-dose-only effect, or another doubt; inactive means no such curve, though single readings can be large; an effect the other way counts as inactive or inconclusive. Potency means the concentration at half of the fitted maximal effect.
SMILES,TGFb SMAD3 inh,DT40 TDP1 CPT,HepG2 tox,DT40 TDP1 no CPT,HT1080NT lethal,HT1080 IDH1KD tx
CC(NCCOCCOc1ccccc1)c1ccccc1 (configuration not stated),-1%,-19%,-13%,?,1%,-1%
CC(=O)NC(Cc1ccccc1)C(=O)N1CCN(C(=O)c2ccco2)CC1 (configuration not stated),9%,-6%,-13%,3%,-1%,-9%
O=C(c1cccc(C(F)(F)F)c1)C1CCCN(C(=O)CN2CCOC2=O)C1 (configuration not stated),-4%,3%,-1%,15%,3%,14%
COc1ccc(C2C=C3CNS(=O)(=O)C3CC2OC(=O)c2cccc(C)c2)cc1 (configuration not stated),?,.,-37%,.,.,.
C=CCc1ccccc1OCc1nc2ccccc2n1CC,?,?,-29%,23µM*,.,.
COc1cc(CC(=O)Nc2nc(C)cs2)cc(OC)c1OC,6%,12µM*,-12%,21µM*,2%,-1%
Nc1c(NC2CCCCC2)c2ccccc2oc1=O,-18%,?,-23%,16µM*,-14%,?
COc1ccccc1N(C)S(=O)(=O)c1ccc(C(=O)NCc2ccccc2CN2CCCC2)cc1,-27%,?,-30%,?,?,?
CCO[C@@H]1OC(C(=O)NCc2nc3ccccc3[nH]2)=C[C@H](c2csc3ccccc23)[C@H]1CCCO,?,23µM*,-16%,23µM*,?,?
CCN(CC)S(=O)(=O)c1ccc(Cl)c(NC(=O)COC(=O)c2c(C)noc2C)c1,5%,?,10%,21µM*,-2%,-3%
O=C(c1cncs1)N(Cc1cc2cc3c(cc2nc1N1CCOCC1)CCC3)CC1CCCO1 (configuration not stated),.,-6%[9.04 µM],.,-12%,.,.
Cc1ccc(-c2ccc(C3C4C=CCC(C)C4C(=O)N3Cc3ccccc3)c(F)c2)cc1 (configuration not stated),2%,.,-35%,.,.,.
N#CC1=C(N)Oc2cc(O)c(C=Nc3ccccc3)cc2C1c1ccccc1 (configuration not stated),-68%,-18%,-48%,?,?,?
COc1ccc(-c2ccc(CN3C(CC(C)C)C(=O)N(Cc4cn(Cc5ccco5)nn4)CCS3(=O)=O)cc2)cc1 (configuration not stated),-4%,7.3µM*,-54%,7.3µM*,?,?
CC[C@@H]1[C@H]2CCCC(=O)N3CC[C@@H](C[C@@H]1OC(=O)Nc1ccc4c(c1)OCO4)[C@@H]23,-23%,?,-15%,?,.,.
O=C1NC[C@H](Cc2ccccc2)N(CCc2cc(C(F)(F)F)cc(C(F)(F)F)c2)C1=O,.,?,.,?,-17%,-23%
O=C(NC(O)C(=O)c1ccccc1)c1cccs1 (configuration not stated),-22%,?,4%,?,0%,0%
CCC(C)c1ccc(N(C(=O)c2ccco2)C(C(=O)NC2CCCC2)c2cccnc2)cc1 (configuration not stated),?,18µM*,-3%,16µM*,-1%,-22%
COc1ccc(NC(=O)c2oc3ccc(S(=O)(=O)N4CCC5(CC4)OCCO5)cc3c2C)cc1,-4%,16µM*,-38%,?,?,-28%
CCOC(=O)C1=C(C)N(CCCC(=O)O)C(=O)NC1c1ccc(OC)cc1 (configuration not stated),30%,-6%,30%,4%,1%,-3%
CC(=O)c1cccc(-c2ccnc3c2CC(C(=O)Nc2cccc(C(F)(F)F)c2)O3)c1 (configuration not stated),-22%,26µM*,-1%,13µM*,-27%,-15%
O=C(Nc1cccc(-c2nc3ccccc3[nH]2)c1)c1ccccn1,5%,18µM*,-8%,13µM*,-4%,-13%
Cc1cnc(-n2ncc(C(=O)NCCCc3ccncc3)c2C)nc1-c1ccc(F)cc1,.,10%[9.04 µM],.,-13%,.,.
CCOc1ccccc1C(=O)N1c2ccccc2Sc2ccccc21,?,10µM*,-48%,13µM*,?,?
N#C/C(=C\c1cc2ccccc2nc1N1CCOCC1)C(=O)Nc1ccc(N2CCOCC2)cc1,4%,13µM*,2%,16µM*,-3%,-2%
SMILES,TGFb SMAD3 inh,DT40 TDP1 CPT,HepG2 tox,DT40 TDP1 no CPT,HT1080NT lethal,HT1080 IDH1KD tx
O=c1c2sc3ccccc3c2n(Cc2ccccc2F)c(=O)n1-c1ccccc1Cl,0%,21µM*,4%,9.2µM*,.,.
Cc1ccc(S(=O)(=O)N(Cc2ccccc2)C(C)C)cc1,?,18µM*,-31%,18µM*,-6%,2%
CC(=O)N(NC(=O)c1ccccc1Cl)C1CC(=O)N(c2ccc(C)cc2)C1=O (configuration not stated),-4%,-3%,3%,-1%,2%,20%
O=C(CCCn1c(=S)[nH]c2cc3c(cc2c1=O)OCO3)N1CCN(c2ccccc2F)CC1,13%,?,-29%,18µM*,7%,0%
CCOC(=O)c1noc2nc(C)n(CC(=O)Nc3cc(Cl)ccc3OC)c(=O)c12,5%,22%,0%,-16%,.,.
O=C(c1ccc(Oc2ccc(C(F)(F)F)cn2)cc1)N1CCN(c2ccccc2)CC1,-10%,-9%,-34%,29µM*,-14%,-26%
CCCCN(C(=O)COC(=O)COc1c(C)cc(C)cc1C)c1c(N)n(CCC)c(=O)[nH]c1=O,-20%,8%,-8%,-1%,2%,1%
Cc1cccc(N2CCN(C(=O)c3oc(=O)c4ccccc4c3-c3ccccc3)CC2C)c1 (configuration not stated),-11%,?,-38%,?,.,.
Cc1ccc(C(=O)Cc2cc3ccccc3oc2=O)c(C)c1,-5%,-5%,-19%,?,0%,11%
COc1cc2ccccc2cc1C(=O)Nc1cccnc1,0%,-11%,-27%,?,-1%,-4%
CN(C)c1ccc(/C=C/c2ccnc3cc(Cl)ccc23)cc1,35%,?,-9%,11µM*,.,.
